The values that follow come from PubChem BioAssay AID1851 (National Center for Advancing Translational Sciences (NCATS), 2009).

Molecules are shown by their SMILES. Values joined by “and” are separate entries in the source; they are usually repeats but may differ in a detail not shown here. Identical values can stand only once. Hit rate of the full screen: of about 16,000 compounds, about 5,800 (36%) were called active. About 23% were inconclusive and are not listed. Calls follow the shape of the dose curve; as a rule, active = well fitted curve in the direction sought with a large enough effect; inconclusive = small, poorly fitted or top-dose-only effect, or effect the other way; inactive = no such curve, though single readings can be large or run the other way. The list shows a part of the results. Some structures have more than one record in an assay (separate samples or runs), and their calls can disagree.
% is scaled to controls: 0 for no effect and ±100 for the full control effect.

Chain of Cytochrome P450 2C19 (Homo sapiens) (P33261 whole entry, looked up): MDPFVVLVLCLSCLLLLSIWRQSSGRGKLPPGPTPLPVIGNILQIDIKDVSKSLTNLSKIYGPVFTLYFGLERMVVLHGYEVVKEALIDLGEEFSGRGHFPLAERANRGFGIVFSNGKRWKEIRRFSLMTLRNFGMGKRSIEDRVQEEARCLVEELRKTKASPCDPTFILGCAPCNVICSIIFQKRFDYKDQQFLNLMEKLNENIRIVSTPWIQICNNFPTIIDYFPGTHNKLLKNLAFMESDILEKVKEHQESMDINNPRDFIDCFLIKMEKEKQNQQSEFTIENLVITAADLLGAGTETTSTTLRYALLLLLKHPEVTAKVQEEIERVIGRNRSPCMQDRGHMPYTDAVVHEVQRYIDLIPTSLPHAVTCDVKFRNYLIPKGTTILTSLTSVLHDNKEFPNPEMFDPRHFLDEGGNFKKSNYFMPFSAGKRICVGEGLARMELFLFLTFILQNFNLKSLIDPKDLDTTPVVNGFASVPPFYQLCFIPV

The assay concerns the target Cytochrome P450 2C19 (Homo sapiens) (UniProt P33261). The experiment in a line: Cytochrome panel assay with activity outcomes. As to conditions: recombinant CYP, pro-luciferin dealkylation, luminescence, p450-cyp2c19; series mostly up to 57.1 µM.
The AC50 is the concentration at which the activity in the assay is half-maximal. For `Cc1cccc(Nc2ccccc2C(=O)OCC(=O)NCc2ccco2)c1C`, the AC50 is 5.01 µM (active).

For the compound `CCOC(=O)CC1C(=O)NCCN1S(=O)(=O)c1ccc(Cl)c(Cl)c1` (stereo not drawn), the concentration at half-maximal activity (AC50) was 11.2 µM (active).

Consider `O=C(CCCN1CC=C(n2c(=O)[nH]c3ccccc32)CC1)c1ccc(F)cc1`, for which the AC50 result was “inactive”.

As for `Cn1c(=O)c2[nH]c([C@@H]3CC(=O)C[C@H](c4nc5c([nH]4)c(=O)n(C)c(=O)n5C)N3)nc2n(C)c1=O`, the activity, negative = inhibition was 1.66% [at 11.4 µM] (inactive).

As for `CN1CCc2cc(Cl)c(O)cc2[C@@H](c2ccccc2)C1`, the AC50 entry is “inactive”.

`CC[N+](C)(CC)CCOC(=O)C1c2ccccc2Oc2ccccc21`: the activity, negative = inhibition is 2.44% [at 25.6 µM] (inactive).

Take `CS(=O)(=O)Nc1cccc(-c2nc(Nc3ccccc3)c3ccccc3n2)c1`: the half-maximal activity concentration (AC50) is 10 µM (active).

As to `CCOC(=O)Oc1c(OC)cc(C(=O)O[C@H]2C[C@H]3CN4CCc5c([nH]c6cc(OC)ccc56)[C@@H]4C[C@H]3[C@@H](C(=O)OC)[C@@H]2OC)cc1OC`, the AC50 entry is “inactive”.

Turning to `COc1cccc(Cn2c(=O)c(-c3cccc(C#N)c3)nc3cnc(Nc4ccccc4)nc32)c1`, the AC50 entry is “inactive”.

In the case of `CCc1ccc2c(c1)cc(CN(C(=S)Nc1cccc(C)c1)C1CC1)c1nnnn12`, the AC50 was 2.24 µM (active).

With `O=C(Nc1cccc2cccnc12)[C@@H]1[C@@H](C(=O)O)[C@H]2CC[C@@H]1O2`, the activity, negative = inhibition is 29.3% [at 11.4 µM] (inactive).

With `CCNC(=S)NNC(=O)Cc1ccccc1`, the AC50 result is “inactive”.

On to `COc1ccc(C(=O)N/N=C(\C)Cn2nc([N+](=O)[O-])cc2C)cc1`, for which the AC50 entry is “inactive”.

For the compound `Cc1cc(C)n(-c2nc(NCC(C)O)c3c4c(sc3n2)COC(C)(C)C4)n1` (stereo not drawn), the AC50 result was “inactive”.

As to `Cc1c(NC(=S)/C=C2\N(C)c3ccccc3C2(C)C)c(=O)n(-c2ccccc2)n1C`, the AC50 is 14.1 µM (active).

Regarding `CCN(Cc1cc(Cl)cc(C)c1O)Cc1c(O)ccc2ccccc12`, the AC50 is 1.26 µM (active).

For the compound `O=C(c1cc(-c2ccc(Cl)cc2Cl)on1)N1CCN(C(=O)c2ccco2)CC1`, the concentration at half-maximal activity (AC50) is 3.16 µM (active).

Turning to `Cc1cccc(Nc2ccncc2S(=O)(=O)NC(=O)NC(C)C)c1`, the AC50 entry is “inactive”.

Turning to `CCc1nnc2sc(-c3ccc(NC(=O)c4ccco4)cc3)nn12`, the half-maximal activity concentration (AC50) is 28.2 µM (active).

In the case of `CC(C)=NOC[C@@H](O)COCc1ccco1`, the activity, negative = inhibition was -10.6% [at 11.4 µM] (inactive).

Take `C/C(=N\NC(=O)CC1N=C(Cc2ccccc2)NNC1=O)c1ccc(Cl)cc1Cl` (stereo not drawn): the AC50 is 28.2 µM (active).

For `COc1ccc(Cc2nnc(NC(=O)c3ccco3)s2)cc1`, the AC50 is 14.1 µM (active).

Regarding `COc1ccc(COC(=O)N/N=C2/C[C@@H](O)[C@@H](O)[C@@H]3[C@@H]4C(=O)N([C@@H](C)c5ccccc5)C(=O)[C@H]4CC[C@@H]23)cc1`, the activity, negative = inhibition is -25.8% [at 11.4 µM] (inactive).

On to `CCCCCCCCCCCCCCCC(=O)C(F)(F)F`, for which the AC50 entry was “inactive”.

In the case of `CN1CCN(c2nc(-c3ccccc3)cc(C(F)(F)F)n2)CC1`, the AC50 is 8.91 µM (active).

With `NC(=S)c1ccc[n+]([C@@H]2O[C@@H](COP(=O)([O-])OP(=O)(O)OC[C@@H]3O[C@@H](n4cnc5c(N)ncnc54)[C@@H](OP(=O)(O)O)[C@H]3O)[C@@H](O)[C@H]2O)c1`, the AC50 entry is “inactive”.

In the case of `Cc1noc(NS(=O)(=O)c2ccc(N/C=C/C(=O)c3ccc4c(c3)OCO4)cc2)c1C`, the AC50 entry is “inactive”.

Turning to `Cc1c(Nc2ncccc2C(=O)O)cccc1C(F)(F)F`, the AC50 result was “inactive”.

On to `COc1cccc(/C(O)=C2/C(=O)C(=O)N(c3cc(C)on3)C2c2cccs2)c1` (stereo not drawn), for which the AC50 entry was “inactive”.

Take `O=C(O)c1ccccc1C(=O)NNc1ccc(F)cc1`: the AC50 result was “inactive”.

As for `C[C@H](CN(C)C)C(=O)c1ccccc1C(=O)O`, the activity, negative = inhibition is 12.3% [at 11.4 µM] (inactive).

For the compound `COc1ccc(NC(=O)CN(C)S(=O)(=O)c2ccc(Cl)cc2)c([N+](=O)[O-])c1`, the AC50 is 8.91 µM (active).

`Cc1ccc(NC(=O)C(C)N2C(=O)C3C4CC(C(Br)C4Br)C3C2=O)cc1` (stereo not drawn): the concentration at half-maximal activity (AC50) is 12.6 µM (active).

With `Cc1ccc(S(=O)(=O)N[C@@H]2COC(=O)C/C=C\[C@H](C)COC(=O)N[C@@H](C)C(=O)C/C=C\[C@H]2C)cc1`, the activity, negative = inhibition is -6.82% [at 11.4 µM] (inactive).

For the compound `Cc1ccc(-c2n[nH]c(=S)n2/N=C/c2cccn2C)cc1`, the AC50 was 14.1 µM (active).

As for `Cc1cc(C)cc(C(=N)c2ccccc2Cc2cccc3ccccc23)c1`, the AC50 is 1.58 µM (active).

For `Fc1ccc(SCCc2ccncc2)cc1`, the concentration at half-maximal activity (AC50) is 0.447 µM (active).

`CCOC(=O)c1c(NC(=O)Nc2ccccc2)sc(C)c1C`: the AC50 was 5.01 µM (active).

As for `O=C(Nc1ccc(Cl)cc1)OCCn1nnnc1C(c1ccccc1Cl)N1CCOCC1` (stereo not drawn), the concentration at half-maximal activity (AC50) is 3.98 µM (active).

Turning to `Cc1cnc(CNc2ccnc(-c3cccc(NS(C)(=O)=O)c3)n2)cn1`, the AC50 entry is “inactive”.

Take `O=C(c1ccc2c(c1)OCCO2)C1CCN(S(=O)(=O)c2ccccc2F)CC1`: the half-maximal activity concentration (AC50) was 3.16 µM (active).

For the compound `Nc1ccccc1CCCC(=O)O`, the activity, negative = inhibition is -13.9% [at 11.4 µM] (inactive).

In the case of `CCSc1nc2c(c(=O)[nH]1)C(c1ccccn1)C1=C(CC(C)(C)CC1=O)N2` (stereo not drawn), the AC50 entry was “inactive”.

For `C=CC[C@@H]1C=C[C@H](O/N=C(\C)CCN2CCc3nc(-c4ccccc4)c(-c4ccccc4)cc3C2)[C@H](CO)O1`, the activity, negative = inhibition is -25.6% [at 11.4 µM] (inactive).

As to `CCOC(=O)c1cccc(NC(=O)COc2ccc([N+](=O)[O-])cc2)c1`, the AC50 is 3.55 µM (active).

Regarding `O=C(NCCc1c[nH]c2ccccc12)[C@H]1C[C@@H]1[C@H](NP(=O)(c1ccccc1)c1ccccc1)c1ccccc1`, the AC50 was 1.26 µM (active).

With `O=C(CCCCCn1c(=O)[nH]c2ccsc2c1=O)NCc1ccc2c(c1)OCO2`, the AC50 was 10 µM (active).

As for `CC(=O)N=c1sccn1CC(=O)c1ccc([N+](=O)[O-])cc1`, the half-maximal activity concentration (AC50) was 10 µM (active).

In the case of `CNc1ncnc2c1ncn2[C@H]1C[C@H](OP(=O)(O)O)[C@H](COP(=O)(O)O)O1`, the half-maximal activity concentration (AC50) is 1 µM (active).

On to `O=C(c1n[nH]c(=O)c2ccccc12)N1CCN(C2c3ccccc3-c3ccccc32)CC1`, for which the half-maximal activity concentration (AC50) was 3.16 µM (active).

Consider `CCCCCCc1c(C[C@H](N)C(=O)O)o[nH]c1=O`, for which the AC50 result was “inactive”.

On to `O=C(Nc1ccc2c(c1)OCCO2)c1cc2sccc2n1Cc1ccccc1`, for which the AC50 was 3.16 µM (active).

For `C/C(CC(=O)Nc1cc(C)ccn1)=N\NC(=O)COc1cccc(C)c1`, the half-maximal activity concentration (AC50) is 25.1 µM (active).

In the case of `c1cnc(N2CCN(Cc3ccc4c(c3)OCO4)CC2)nc1`, the AC50 was 2 µM (active) and 631 nM (active) and inactive.

For `O=S(=O)(c1ccccc1)N1CCC2(CCCN(c3cccc(-c4ccccc4)c3)C2)CC1`, the AC50 result is “inactive”.

With `Cc1cc(C)c(C(N)=O)c(NC(=O)Nc2ccccc2)n1`, the AC50 result is “inactive”.

Turning to `CC(C)(C(=O)c1cccnc1)c1cccnc1`, the activity, negative = inhibition was -11.6% [at 25.6 µM] (inactive).

Consider `CS(=O)(=O)Nc1c(O)ccc2c1CCC[C@H]2C1=NCCN1`, for which the AC50 result was “inactive”.

Turning to `COc1cc(OC)c(OC)cc1C=NCC1(c2ccccc2)CCCC1`, the AC50 result was “inactive”.

Regarding `Fc1ccc(-c2cn3cc(C(F)(F)F)cc(Cl)c3n2)cc1`, the half-maximal activity concentration (AC50) is 10 µM (active).

Turning to `S=c1nc[nH]c2c1ncn2Cc1ccco1`, the activity, negative = inhibition was -0.307% [at 11.4 µM] (inactive).

In the case of `CC1(C)S[C@@H]2[C@H](NC(=O)[C@H](C(=O)O)c3ccsc3)C(=O)N2[C@H]1C(=O)O`, the AC50 entry was “inactive”.

With `Cc1ccc2nc(-c3ccc(NC(=O)c4ccc(N)cc4)c(S(=O)(=O)O)c3)sc2c1`, the activity, negative = inhibition was 0.214% [at 11.4 µM] (inactive).
